Laboratory results taken from ChEMBL document CHEMBL1961873, “Compounds: GSK PKIS; Assays: Nanosyn kinase panel” (2012).

Legend:
[1] = molecular target: Sphingosine kinase 1 (Homo sapiens) (UniProt Q9NYA1); conditions: at 1 µM;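 note: mean SPHK1 inhibition value reported from the GSK PKIS kinase panel screen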
[2] = molecular target: T1, Sphingosine kinase 2 (Homo sapiens) (UniProt Q9NRA0); conditions: at 0.1 µM
T1 sequence (whole entry): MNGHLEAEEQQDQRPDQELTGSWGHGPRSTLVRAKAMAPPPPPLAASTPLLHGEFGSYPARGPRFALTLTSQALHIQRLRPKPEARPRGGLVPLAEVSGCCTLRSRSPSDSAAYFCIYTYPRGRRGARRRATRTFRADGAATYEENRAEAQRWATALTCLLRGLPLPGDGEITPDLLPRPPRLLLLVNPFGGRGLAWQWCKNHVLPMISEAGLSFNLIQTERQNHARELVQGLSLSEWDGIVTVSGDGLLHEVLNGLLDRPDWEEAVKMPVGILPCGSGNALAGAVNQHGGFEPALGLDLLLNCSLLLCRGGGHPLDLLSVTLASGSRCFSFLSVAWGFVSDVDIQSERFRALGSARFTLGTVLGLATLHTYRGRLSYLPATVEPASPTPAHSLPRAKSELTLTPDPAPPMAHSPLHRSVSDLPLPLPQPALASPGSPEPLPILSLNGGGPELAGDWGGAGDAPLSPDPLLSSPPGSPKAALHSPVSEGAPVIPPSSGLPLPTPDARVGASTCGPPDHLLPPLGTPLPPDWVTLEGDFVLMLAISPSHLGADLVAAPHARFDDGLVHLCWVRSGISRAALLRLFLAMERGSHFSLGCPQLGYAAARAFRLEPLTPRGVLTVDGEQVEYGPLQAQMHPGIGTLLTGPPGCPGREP

[3] = molecular target: T1, Sphingosine kinase 2 (Homo sapiens); conditions: at 1 µM
[4] = molecular target: Casein kinase II subunit alpha (Homo sapiens) (UniProt P68400); conditions: at 0.1 µM
Chain of Casein kinase II subunit alpha (Homo sapiens) (P68400 whole entry, looked up): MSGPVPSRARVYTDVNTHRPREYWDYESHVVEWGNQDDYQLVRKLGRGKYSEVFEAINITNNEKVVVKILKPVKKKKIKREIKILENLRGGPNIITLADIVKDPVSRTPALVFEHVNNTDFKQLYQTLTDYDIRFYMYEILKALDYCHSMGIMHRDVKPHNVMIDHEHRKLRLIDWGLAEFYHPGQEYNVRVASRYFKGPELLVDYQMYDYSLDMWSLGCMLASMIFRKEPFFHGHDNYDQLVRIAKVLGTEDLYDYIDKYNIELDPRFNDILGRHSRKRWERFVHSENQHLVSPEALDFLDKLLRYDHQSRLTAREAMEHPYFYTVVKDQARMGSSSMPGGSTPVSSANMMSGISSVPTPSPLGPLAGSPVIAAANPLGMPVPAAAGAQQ

[5] = molecular target: Casein kinase II subunit alpha (Homo sapiens) (UniProt P68400); conditions: at 1 µM
[6] = molecular target: T2, Inhibitor of nuclear factor kappa-B kinase subunit alpha (Homo sapiens) (UniProt O15111); conditions: at 0.1 µM
T2 sequence (whole entry): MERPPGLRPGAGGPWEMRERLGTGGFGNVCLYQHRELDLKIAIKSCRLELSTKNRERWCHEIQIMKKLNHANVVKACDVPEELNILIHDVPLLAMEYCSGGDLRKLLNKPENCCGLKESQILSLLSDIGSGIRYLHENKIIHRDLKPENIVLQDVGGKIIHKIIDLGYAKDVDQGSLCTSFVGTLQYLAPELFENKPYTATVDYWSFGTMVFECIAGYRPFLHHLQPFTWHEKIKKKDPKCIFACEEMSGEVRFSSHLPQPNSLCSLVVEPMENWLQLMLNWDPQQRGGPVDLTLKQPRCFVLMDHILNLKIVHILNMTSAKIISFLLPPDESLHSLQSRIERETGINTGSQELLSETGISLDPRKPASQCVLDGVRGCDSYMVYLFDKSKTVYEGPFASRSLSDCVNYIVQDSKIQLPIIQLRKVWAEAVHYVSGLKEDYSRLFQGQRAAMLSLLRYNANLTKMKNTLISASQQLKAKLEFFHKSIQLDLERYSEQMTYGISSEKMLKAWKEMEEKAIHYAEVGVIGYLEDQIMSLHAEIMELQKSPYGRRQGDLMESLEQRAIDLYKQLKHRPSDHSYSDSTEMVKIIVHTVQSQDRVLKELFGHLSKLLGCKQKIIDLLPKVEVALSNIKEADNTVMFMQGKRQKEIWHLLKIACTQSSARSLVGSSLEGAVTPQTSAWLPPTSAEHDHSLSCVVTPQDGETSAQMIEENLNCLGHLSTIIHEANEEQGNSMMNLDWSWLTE

[7] = molecular target: T2, Inhibitor of nuclear factor kappa-B kinase subunit alpha (Homo sapiens); conditions: at 1 µM
[8] = molecular target: T3, Inhibitor of nuclear factor kappa-B kinase subunit beta (Homo sapiens) (UniProt O14920); conditions: at 0.1 µM
T3 sequence (whole entry): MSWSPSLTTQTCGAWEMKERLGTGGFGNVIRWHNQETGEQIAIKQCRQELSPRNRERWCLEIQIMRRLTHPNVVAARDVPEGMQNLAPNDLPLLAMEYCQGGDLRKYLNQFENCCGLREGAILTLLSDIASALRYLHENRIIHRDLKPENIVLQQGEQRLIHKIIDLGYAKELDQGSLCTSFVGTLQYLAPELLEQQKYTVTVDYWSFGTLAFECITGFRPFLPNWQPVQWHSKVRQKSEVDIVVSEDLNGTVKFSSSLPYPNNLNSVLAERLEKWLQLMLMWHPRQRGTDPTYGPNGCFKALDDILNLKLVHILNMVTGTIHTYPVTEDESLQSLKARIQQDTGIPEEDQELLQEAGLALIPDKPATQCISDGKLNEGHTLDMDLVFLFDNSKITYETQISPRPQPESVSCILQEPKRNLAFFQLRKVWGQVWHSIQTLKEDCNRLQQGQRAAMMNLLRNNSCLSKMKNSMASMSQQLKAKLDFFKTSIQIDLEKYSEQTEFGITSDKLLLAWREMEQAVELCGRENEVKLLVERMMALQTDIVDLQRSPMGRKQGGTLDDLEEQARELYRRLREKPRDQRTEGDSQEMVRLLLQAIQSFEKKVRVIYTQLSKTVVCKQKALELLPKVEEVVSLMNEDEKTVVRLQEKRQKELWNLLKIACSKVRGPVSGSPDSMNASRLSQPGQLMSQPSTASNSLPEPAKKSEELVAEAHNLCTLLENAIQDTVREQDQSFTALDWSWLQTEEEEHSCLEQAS

[9] = molecular target: T3, Inhibitor of nuclear factor kappa-B kinase subunit beta (Homo sapiens); conditions: at 1 µM
[10] = molecular target: T4, Inhibitor of nuclear factor kappa-B kinase subunit epsilon (Homo sapiens) (UniProt Q14164); conditions: at 0.1 µM
T4 sequence (whole entry): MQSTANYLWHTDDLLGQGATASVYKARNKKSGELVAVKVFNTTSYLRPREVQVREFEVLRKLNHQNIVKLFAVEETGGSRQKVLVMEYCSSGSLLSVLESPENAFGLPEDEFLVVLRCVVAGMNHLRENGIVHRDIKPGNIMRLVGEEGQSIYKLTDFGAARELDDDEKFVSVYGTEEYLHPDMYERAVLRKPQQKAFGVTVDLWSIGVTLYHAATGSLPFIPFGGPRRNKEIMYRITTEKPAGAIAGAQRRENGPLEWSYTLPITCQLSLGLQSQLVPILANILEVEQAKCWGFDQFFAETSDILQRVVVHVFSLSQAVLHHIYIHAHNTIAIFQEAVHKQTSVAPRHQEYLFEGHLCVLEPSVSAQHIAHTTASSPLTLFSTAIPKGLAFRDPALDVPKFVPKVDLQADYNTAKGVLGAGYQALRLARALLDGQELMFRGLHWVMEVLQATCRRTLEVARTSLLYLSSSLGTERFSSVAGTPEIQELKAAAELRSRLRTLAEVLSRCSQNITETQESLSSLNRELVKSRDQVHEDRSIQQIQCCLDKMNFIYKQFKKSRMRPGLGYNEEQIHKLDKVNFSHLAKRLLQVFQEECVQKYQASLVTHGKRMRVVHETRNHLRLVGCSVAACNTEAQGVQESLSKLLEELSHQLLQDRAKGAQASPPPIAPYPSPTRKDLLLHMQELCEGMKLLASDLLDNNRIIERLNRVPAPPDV

[11] = molecular target: T4, Inhibitor of nuclear factor kappa-B kinase subunit epsilon (Homo sapiens); conditions: at 1 µM
[12] = molecular target: T5, Serine/threonine-protein kinase Nek1 (Homo sapiens) (UniProt Q96PY6); conditions: at 0.1 µM
T5 sequence (whole entry): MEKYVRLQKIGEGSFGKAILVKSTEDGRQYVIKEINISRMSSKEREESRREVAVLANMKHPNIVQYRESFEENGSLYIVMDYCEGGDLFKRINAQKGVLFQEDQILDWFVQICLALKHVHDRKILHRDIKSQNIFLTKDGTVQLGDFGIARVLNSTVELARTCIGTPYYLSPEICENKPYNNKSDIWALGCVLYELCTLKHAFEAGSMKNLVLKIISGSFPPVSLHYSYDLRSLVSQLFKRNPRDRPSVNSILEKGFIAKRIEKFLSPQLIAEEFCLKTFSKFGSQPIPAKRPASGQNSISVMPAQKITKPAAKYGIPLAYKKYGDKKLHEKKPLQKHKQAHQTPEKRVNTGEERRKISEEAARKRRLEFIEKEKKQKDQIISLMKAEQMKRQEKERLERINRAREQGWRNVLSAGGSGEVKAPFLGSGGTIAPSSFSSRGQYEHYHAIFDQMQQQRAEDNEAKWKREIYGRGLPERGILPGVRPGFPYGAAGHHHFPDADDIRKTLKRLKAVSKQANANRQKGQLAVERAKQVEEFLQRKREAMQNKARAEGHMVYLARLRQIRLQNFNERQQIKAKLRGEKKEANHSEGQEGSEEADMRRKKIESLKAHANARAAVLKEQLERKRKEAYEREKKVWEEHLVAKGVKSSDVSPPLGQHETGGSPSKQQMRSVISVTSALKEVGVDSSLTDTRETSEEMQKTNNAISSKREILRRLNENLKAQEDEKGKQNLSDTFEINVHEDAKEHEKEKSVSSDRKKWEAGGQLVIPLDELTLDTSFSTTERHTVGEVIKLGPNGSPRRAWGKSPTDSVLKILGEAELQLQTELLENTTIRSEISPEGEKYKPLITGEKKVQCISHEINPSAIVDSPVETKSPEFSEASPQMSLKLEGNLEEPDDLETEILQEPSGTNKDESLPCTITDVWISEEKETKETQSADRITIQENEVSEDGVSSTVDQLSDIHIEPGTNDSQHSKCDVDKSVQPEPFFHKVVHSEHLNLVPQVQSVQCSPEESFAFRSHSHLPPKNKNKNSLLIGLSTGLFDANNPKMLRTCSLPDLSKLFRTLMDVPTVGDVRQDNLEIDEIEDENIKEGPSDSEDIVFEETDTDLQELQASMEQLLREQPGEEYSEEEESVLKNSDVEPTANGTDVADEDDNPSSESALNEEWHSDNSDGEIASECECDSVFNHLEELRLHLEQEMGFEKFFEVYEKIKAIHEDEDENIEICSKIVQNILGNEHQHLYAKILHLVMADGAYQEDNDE

[13] = molecular target: T5, Serine/threonine-protein kinase Nek1 (Homo sapiens); conditions: at 1 µM
[14] = molecular target: T6, Serine/threonine-protein kinase Nek2 (Homo sapiens) (UniProt P51955); conditions: at 0.1 µM
T6 sequence (whole entry): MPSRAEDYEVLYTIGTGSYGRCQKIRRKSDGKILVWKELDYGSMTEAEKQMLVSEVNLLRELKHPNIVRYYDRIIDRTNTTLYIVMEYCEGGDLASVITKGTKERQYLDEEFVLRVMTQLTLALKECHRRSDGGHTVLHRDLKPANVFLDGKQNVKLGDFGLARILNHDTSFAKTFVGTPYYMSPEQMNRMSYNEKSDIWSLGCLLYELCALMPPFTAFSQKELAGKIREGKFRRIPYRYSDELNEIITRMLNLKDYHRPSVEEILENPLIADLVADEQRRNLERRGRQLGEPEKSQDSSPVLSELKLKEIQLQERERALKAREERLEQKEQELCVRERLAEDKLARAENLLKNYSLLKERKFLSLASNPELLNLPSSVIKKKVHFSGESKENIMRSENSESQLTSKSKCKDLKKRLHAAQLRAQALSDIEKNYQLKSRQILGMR

[15] = molecular target: T6, Serine/threonine-protein kinase Nek2 (Homo sapiens); conditions: at 1 µM
[16] = molecular target: Serine/threonine-protein kinase Nek6 (Homo sapiens) (UniProt Q9HC98); conditions: at 0.1 µM
Chain of Serine/threonine-protein kinase Nek6 (Homo sapiens) (Q9HC98 whole entry): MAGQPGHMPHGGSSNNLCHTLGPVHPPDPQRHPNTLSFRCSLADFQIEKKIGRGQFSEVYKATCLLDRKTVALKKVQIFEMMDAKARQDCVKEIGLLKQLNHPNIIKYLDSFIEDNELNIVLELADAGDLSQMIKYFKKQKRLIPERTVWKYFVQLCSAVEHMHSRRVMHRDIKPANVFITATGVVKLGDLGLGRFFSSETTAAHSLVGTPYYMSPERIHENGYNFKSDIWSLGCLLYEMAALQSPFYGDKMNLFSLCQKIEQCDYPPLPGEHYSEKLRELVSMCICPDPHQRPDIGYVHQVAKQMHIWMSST

[17] = molecular target: Serine/threonine-protein kinase Nek6 (Homo sapiens) (UniProt Q9HC98); conditions: at 1 µM
[18] = molecular target: Serine/threonine-protein kinase Nek7 (Homo sapiens) (UniProt Q8TDX7); conditions: at 0.1 µM
Chain of Serine/threonine-protein kinase Nek7 (Homo sapiens) (Q8TDX7 whole entry, looked up): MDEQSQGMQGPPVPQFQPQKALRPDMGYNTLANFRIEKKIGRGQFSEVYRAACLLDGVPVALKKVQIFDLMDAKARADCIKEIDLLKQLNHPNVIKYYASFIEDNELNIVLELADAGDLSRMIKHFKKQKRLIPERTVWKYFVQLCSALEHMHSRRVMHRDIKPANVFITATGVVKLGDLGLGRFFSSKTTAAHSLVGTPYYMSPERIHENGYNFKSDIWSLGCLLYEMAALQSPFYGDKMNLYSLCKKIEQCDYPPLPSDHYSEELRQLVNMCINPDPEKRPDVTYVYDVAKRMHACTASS

[19] = molecular target: Serine/threonine-protein kinase Nek7 (Homo sapiens) (UniProt Q8TDX7); conditions: at 1 µM
[20] = molecular target: T7, Serine/threonine-protein kinase Nek9 (Homo sapiens) (UniProt Q8TD19); conditions: at 0.1 µM;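 note: reported value is the mean percent inhibition of NEK9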
T7 sequence (whole entry): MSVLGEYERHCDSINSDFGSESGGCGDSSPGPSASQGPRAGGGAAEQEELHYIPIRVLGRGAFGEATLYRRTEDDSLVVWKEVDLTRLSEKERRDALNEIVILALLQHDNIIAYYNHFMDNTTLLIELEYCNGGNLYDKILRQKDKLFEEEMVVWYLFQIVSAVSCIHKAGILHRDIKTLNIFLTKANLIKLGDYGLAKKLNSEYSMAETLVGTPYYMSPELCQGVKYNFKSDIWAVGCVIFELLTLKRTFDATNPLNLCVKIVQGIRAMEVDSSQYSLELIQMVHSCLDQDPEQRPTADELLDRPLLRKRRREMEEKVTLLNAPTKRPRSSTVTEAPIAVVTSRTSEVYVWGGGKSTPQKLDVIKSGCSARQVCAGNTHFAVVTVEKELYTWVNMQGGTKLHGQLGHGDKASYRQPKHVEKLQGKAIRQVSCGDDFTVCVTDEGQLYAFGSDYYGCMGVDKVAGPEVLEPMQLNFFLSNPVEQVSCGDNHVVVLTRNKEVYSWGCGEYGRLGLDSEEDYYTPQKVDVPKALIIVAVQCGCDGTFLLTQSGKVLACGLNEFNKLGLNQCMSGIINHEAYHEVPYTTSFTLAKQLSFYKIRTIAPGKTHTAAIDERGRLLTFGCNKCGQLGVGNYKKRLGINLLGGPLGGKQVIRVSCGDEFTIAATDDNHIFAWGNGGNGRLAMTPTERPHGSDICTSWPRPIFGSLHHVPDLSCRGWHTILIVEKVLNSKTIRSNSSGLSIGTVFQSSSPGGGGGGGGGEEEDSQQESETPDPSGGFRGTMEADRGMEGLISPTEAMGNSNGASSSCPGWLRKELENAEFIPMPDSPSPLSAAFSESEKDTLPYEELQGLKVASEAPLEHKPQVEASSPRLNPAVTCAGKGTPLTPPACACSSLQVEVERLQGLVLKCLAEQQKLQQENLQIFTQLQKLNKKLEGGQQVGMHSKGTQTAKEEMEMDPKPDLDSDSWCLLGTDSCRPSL

Chain of Sphingosine kinase 1 (Homo sapiens) (Q9NYA1 whole entry): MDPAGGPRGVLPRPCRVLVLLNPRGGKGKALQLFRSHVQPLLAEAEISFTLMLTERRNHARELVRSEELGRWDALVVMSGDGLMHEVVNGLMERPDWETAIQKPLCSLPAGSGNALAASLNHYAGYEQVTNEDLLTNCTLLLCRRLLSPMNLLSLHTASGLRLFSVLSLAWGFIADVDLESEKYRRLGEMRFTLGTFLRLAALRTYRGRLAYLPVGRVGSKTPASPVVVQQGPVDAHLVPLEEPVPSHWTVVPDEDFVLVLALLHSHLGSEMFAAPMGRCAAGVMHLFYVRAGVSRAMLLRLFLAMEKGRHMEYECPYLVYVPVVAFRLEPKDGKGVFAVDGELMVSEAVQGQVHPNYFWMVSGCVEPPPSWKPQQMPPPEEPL

SMILES	inhibition [1] [%]	inhibition [2] [%]	inhibition [3] [%]	inhibition [4] [%]	inhibition [5] [%]	inhibition [6] [%]	inhibition [7] [%]	inhibition [8] [%]	inhibition [9] [%]	inhibition [10] [%]	inhibition [11] [%]	inhibition [12] [%]	inhibition [13] [%]	inhibition [14] [%]	inhibition [15] [%]	inhibition [16] [%]	inhibition [17] [%]	inhibition [18] [%]	inhibition [19] [%]	inhibition [20] [%]
ON=C1CCc2cc(-c3nc(C4CCNCC4)[nH]c3-c3ccncc3)ccc21	-2.71	0.13	-0.91	-3.67	-3.6	-9.89	-1.59	6.16	4.62	1.88	2.68	0.37	-0.17	0.86	1.18	-0.82	-3.55	2.03	0.72	4.01
COc1cc2ncn(-c3cc(OCc4ccccc4S(C)(=O)=O)c(C#N)s3)c2cc1OC	-0.15	0.46	-2.2	2.39	5	6.91	5.75	3.44	1.17	42.5	115	2.58	3	6.68	14.4	3.33	-0.15	4.85	3.13	3.17
